Records with an inconclusive call do not appear. Entries that show only a call come without a potency. Calls of active or inactive are those of the source. The call rests on the fitted dose curve; in most records, active means well fitted inhibition curve with a large enough effect; inconclusive means small, poorly fitted or top-dose-only effect; inactive means no such curve, though single readings can be large or run the other way.
experiment: qHTS assay for measurement of the activity of small molecule inhibitors on Zika virus induced Caspase-3 activity in human iPSC derived neural progenitor cells (hNPCs) (AID 1224857); settings: hNPCs ZIKV-induced caspase-3/7, Caspase-Glo luminescence, 6 h; series mostly up to 45.7 µM; further: nearly all actives have a fitted effect of over 65% in size
Outline: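 Pretreat hNPCs with compound 1 h; infect ZIKV 2 FFU/cell; 6 h 37 C, 5% CO2; Caspase-Glo 3/7, 30 min RT; luminescence; normalize to no-virus and virus-only wells.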

| Structure (SMILES) | Potency |
| --- | --- |
| N[C@@H](Cc1ccc(F)cc1)C(=O)O | inactive |
| O=C(O)c1ccccc1Nc1ccccc1 | inactive |
| NCC(O)C1CCCCCCC1 (stereo unspecified) | inactive |
| O=C(O)c1cc2cc(F)ccc2[nH]1 | inactive |
| CC(C)NC[C@H](O)COc1cccc2ccccc12 | inactive |
| Cn1cc(C(=O)OCC2CCN(CCNS(C)(=O)=O)CC2)c2ccccc21 | inactive |
| CCCCCC(O)CCCC(=O)O (stereo unspecified) | inactive |
| Cc1ccc2c(c1)C(N1CCN(C)CC1)=Nc1cccnc1N2 | inactive |
| CNCCc1cnc(CCC(c2ccccc2)c2ccccc2)[nH]1 | inactive |
| Cc1cccc(C(=O)NCN2CCN(c3ccccc3C#N)CC2)c1 | inactive |
| CC(C)C[C@H](NC(=O)[C@H](O)[C@H](N)Cc1ccccc1)C(=O)O | inactive |
| O=C(O)Cc1ccc(O)c(O)c1 | inactive |
| N[C@@H](CCCC(=O)O)C(=O)O | inactive |
| CCCCCCC(=O)OC1CC(C)(C)NC(C)(C)C1 | inactive |
| COCc1nc2c([nH]1)c(=O)n(C)c(=O)n2CC(C)C | inactive |
| C=CCN1CCc2c(cc(O)c(O)c2Br)[C@@H](c2ccccc2)C1 | inactive |
| CCCCCCCCCC(=O)NC(CN1CCOCC1)[C@H](O)c1ccccc1 (stereo partly specified) | inactive |
| C[C@](Cc1ccc(O)c(O)c1)(NN)C(=O)O | inactive |
| CC1=C(/C=C/C(C)=C/C=C/C(C)=C\C(=O)O)C(C)(C)CCC1 | inactive |

| Structure (SMILES) | Potency |
| --- | --- |
| CCCCC[C@H](CC(=O)NO)C(=O)N[C@H](C(=O)N1CCC[C@H]1CO)C(C)C | inactive |
| NC(N)=N[C@@H](CCC(=O)O)C(=O)O | inactive |
| COC(=O)C(N)Cc1ccc(Cl)cc1 (stereo unspecified) | inactive |
| COc1ccccc1N1CCN(CCCCNC(=O)c2ccc3ccccc3c2)CC1 | inactive |
| Cn1c(=O)c2c(nc(/C=C/c3cccc(Cl)c3)n2C)n(C)c1=O | inactive |
| O=c1cc(-c2ccccc2)[nH]c2nc(Cl)ccc12 | inactive |
| COc1cccc(OC)c1OCCNCC1CSc2ccccc2O1 (stereo unspecified) | inactive |
| S=C(S)N1CCCC1 | inactive |
| CC1CNCCN1S(=O)(=O)c1cccc2cnccc12 (stereo unspecified) | inactive |
| CCc1ccc2c(-c3cccc(Cl)c3)nc(=O)n(CC)c2n1 | inactive |
| CCn1c(=O)[nH]c2cc(Cl)c(Cl)cc21 | inactive |
| CC1C(=O)N(C)C(=O)c2nc[nH]c21 (stereo unspecified) | inactive |
| c1ccc2c(c1)CC(N1CCN(c3cccc4c3OCCO4)CC1)C2 | inactive |
| CN1C2CCC1CC(OC(c1ccccc1)c1ccccc1)C2 (stereo unspecified) | inactive |
| CC(C)(C)c1ccc(/C=C/C(=O)Nc2ccc3c(c2)OCCO3)cc1 | inactive |
| OC[C@H]1O[C@@H](n2cnc3cncnc32)[C@H](O)[C@@H]1O | inactive |
| C/C(=C\c1ccc(C(=O)O)cc1)c1ccc2c(c1)C(C)(C)CCC2(C)C | inactive |
| Clc1nccc2c1ccc1ccccc12 | inactive |
| O=c1ccn([C@@H]2O[C@H](COP(=O)(O)OP(=O)(O)O)[C@@H](O)[C@H]2O)c(=O)[nH]1 | inactive |

experiment: qHTS assay for measurement of the activity of small molecule inhibitors on Zika virus induced Caspase-3 activity in human astrocytoma cells (AID 1224859); settings: SNB-19 ZIKV-induced caspase-3/7, luminescence, 6 h; series mostly up to 45.7 µM
Outline: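 Human SNB-19 astrocytoma cells in RPMI 1640 with 10% FBS receive compound one hour ahead of Zika virus at 2 FFU/cell. After 6 h infection, caspase-3/7 activity is detected by Caspase-Glo luminescence.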

| Structure (SMILES) | Potency |
| --- | --- |
| N[C@@H](Cc1ccc(F)cc1)C(=O)O | inactive |
| O=C(O)c1ccccc1Nc1ccccc1 | inactive |
| NCC(O)C1CCCCCCC1 (stereo unspecified) | inactive |
| O=C(O)c1cc2cc(F)ccc2[nH]1 | inactive |
| CC(C)NC[C@H](O)COc1cccc2ccccc12 | inactive |
| Cn1cc(C(=O)OCC2CCN(CCNS(C)(=O)=O)CC2)c2ccccc21 | inactive |
| CCCCCC(O)CCCC(=O)O (stereo unspecified) | inactive |
| Cc1ccc2c(c1)C(N1CCN(C)CC1)=Nc1cccnc1N2 | inactive |
| CNCCc1cnc(CCC(c2ccccc2)c2ccccc2)[nH]1 | inactive |
| Cc1cccc(C(=O)NCN2CCN(c3ccccc3C#N)CC2)c1 | inactive |
| CC(C)C[C@H](NC(=O)[C@H](O)[C@H](N)Cc1ccccc1)C(=O)O | inactive |
| O=C(O)Cc1ccc(O)c(O)c1 | inactive |
| N[C@@H](CCCC(=O)O)C(=O)O | inactive |
| CCCCCCC(=O)OC1CC(C)(C)NC(C)(C)C1 | inactive |
| COCc1nc2c([nH]1)c(=O)n(C)c(=O)n2CC(C)C | inactive |
| C=CCN1CCc2c(cc(O)c(O)c2Br)[C@@H](c2ccccc2)C1 | inactive |
| CCCCCCCCCC(=O)NC(CN1CCOCC1)[C@H](O)c1ccccc1 (stereo partly specified) | inactive |
| C[C@](Cc1ccc(O)c(O)c1)(NN)C(=O)O | inactive |
| CC1=C(/C=C/C(C)=C/C=C/C(C)=C\C(=O)O)C(C)(C)CCC1 | inactive |

| Structure (SMILES) | Potency |
| --- | --- |
| CCCCC[C@H](CC(=O)NO)C(=O)N[C@H](C(=O)N1CCC[C@H]1CO)C(C)C | inactive |
| NC(N)=N[C@@H](CCC(=O)O)C(=O)O | inactive |
| COC(=O)C(N)Cc1ccc(Cl)cc1 (stereo unspecified) | inactive |
| COc1ccccc1N1CCN(CCCCNC(=O)c2ccc3ccccc3c2)CC1 | inactive |
| Cn1c(=O)c2c(nc(/C=C/c3cccc(Cl)c3)n2C)n(C)c1=O | inactive |
| O=c1cc(-c2ccccc2)[nH]c2nc(Cl)ccc12 | inactive |
| COc1cccc(OC)c1OCCNCC1CSc2ccccc2O1 (stereo unspecified) | inactive |
| S=C(S)N1CCCC1 | inactive |
| CC1CNCCN1S(=O)(=O)c1cccc2cnccc12 (stereo unspecified) | inactive |
| CCc1ccc2c(-c3cccc(Cl)c3)nc(=O)n(CC)c2n1 | inactive |
| CCn1c(=O)[nH]c2cc(Cl)c(Cl)cc21 | inactive |
| CC1C(=O)N(C)C(=O)c2nc[nH]c21 (stereo unspecified) | inactive |
| c1ccc2c(c1)CC(N1CCN(c3cccc4c3OCCO4)CC1)C2 | inactive |
| CN1C2CCC1CC(OC(c1ccccc1)c1ccccc1)C2 (stereo unspecified) | inactive |
| CC(C)(C)c1ccc(/C=C/C(=O)Nc2ccc3c(c2)OCCO3)cc1 | inactive |
| OC[C@H]1O[C@@H](n2cnc3cncnc32)[C@H](O)[C@@H]1O | inactive |
| C/C(=C\c1ccc(C(=O)O)cc1)c1ccc2c(c1)C(C)(C)CCC2(C)C | inactive |
| Clc1nccc2c1ccc1ccccc12 | inactive |
| O=c1ccn([C@@H]2O[C@H](COP(=O)(O)OP(=O)(O)O)[C@@H](O)[C@H]2O)c(=O)[nH]1 | inactive |
